Laboratory results published in PubChem BioAssay (NCI).
About 79,000 compounds went through this panel and 15% of them were active in at least one assay; those are over-represented in the sample as a whole. Activity calls are given as the source filed them. Cut-off read from the data, not from the text of the source: active = growth inhibition above about 70%; inactive = the rest.

Experiments:
[1] = NCI Yeast Anticancer Drug Screen. Data for the rad50 strain (AID 155);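 note: 0% = growth of vehicle-only cultures of the same strain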; conditions: S. cerevisiae rad50 strain growth inhibition; at 50.0 µM; active compounds read high
How it was run: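 Yeast carrying a defined DNA repair defect were exposed to test compounds, and growth was compared with vehicle-treated controls to give percent inhibition.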

[2] = NCI Yeast Anticancer Drug Screen. Data for the mec2-1 strain (AID 157); conditions: S. cerevisiae mec2-1 strain, at 50.0 µM, active compounds read high
How it was run: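 Cells of the genetically defined mec2-1 yeast strain are incubated with test compound. Inhibition of growth is calculated against vehicle-treated controls.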

[3] = NCI Yeast Anticancer Drug Screen. Data for the sgs1 mgt1 strain (AID 161);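 note: 0% = growth of cultures given vehicle only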; conditions: S. cerevisiae sgs1 mgt1 strain, at 50.0 µM, active compounds read high
How it was run: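 Read-out: growth inhibition vs vehicle controls. Cells: mutant yeast strain deficient in DNA damage repair.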

[4] = NCI Yeast Anticancer Drug Screen. Data for the cln2 rad14 strain (AID 165);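 note: 0% = growth equal to vehicle treated cultures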; conditions: S. cerevisiae cln2 rad14 strain, at 50.0 µM, active compounds read high
How it was run: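 The screen exposed genetically defined yeast (cln2 rad14) to test compounds and scored growth inhibition relative to vehicle-treated controls.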

[5] = NCI Yeast Anticancer Drug Screen. Data for the bub3 strain (AID 167); conditions: S. cerevisiae bub3 mutant strain, at 50.0 µM, active compounds read high
How it was run: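 Compounds were applied to a genetically altered yeast strain carrying a cell-cycle control defect. Growth inhibition was scored against vehicle-treated controls.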

[6] = NCI Yeast Anticancer Drug Screen. Data for the mlh1 rad18 strain (AID 175); conditions: S. cerevisiae mlh1 rad18 strain growth inhibition; at 50.0 µM; active compounds read high
How it was run: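 Compound-treated yeast growth, normalised to vehicle controls. Strain bears defined DNA repair mutations.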

Measured: growth inhibition

CC(=O)CC(=O)NCc1cccc(C)n1
inactive: [1] 38.1% | [2] 24.6% | [3] 28.6% | [4] -8.15% | [5] 20.9% | [6] 24.1%

CCOC(=O)/C=C/SCC(N)C(=O)OCC (stereo unspecified)
inactive: [1] -14.4% | [2] -1.45% | [3] -12.9% | [4] 19.6% | [5] -5.55% | [6] -4.55%

N=c1oc2ccc([N+](=O)[O-])cc2cc1C(=O)NCc1ccccc1
inactive: [1] 11.3% | [2] -0.9% | [3] -13.9% | [4] 3.95% | [5] -35.5% | [6] -71.8%

OC1CSCCCSCC(O)CSCCCSC1 (stereo unspecified)
inactive: [1] 1.7% | [2] 10.9% | [3] 3.4% | [4] -2.5% | [5] 0.2% | [6] 8%

COc1cc2c3c4c1OCc1c5c(cc(c1-4)CC3[N+](C)(C)CC2)OCO5 (stereo unspecified)
inactive: [1] 4.35% | [2] 6.3% | [3] 8.7% | [4] 21.1% | [5] 11.1% | [6] -52.1%

CCC(=O)/C=C/c1ccc(Cl)cc1
inactive: [1] 10.7% | [2] 8% | [3] 7.75% | [4] -25.6% | [5] -14.7% | [6] 11.3%

Cc1ccc(NC(=S)NC2CCCCC2)cc1Cl
inactive: [1] -2.4% | [2] 43% | [3] 29.4% | [4] -24.9% | [5] 42.3% | [6] 26.6%

CCO/N=C(/N)c1ncn(Cc2ccccc2)c1NCC(OCC)OCC
inactive: [1] -26.4% | [2] 1.15% | [3] -4.2% | [4] 22.2% | [5] -1% | [6] -16.9%

C=C1C(=O)OC2CC(C)C3CC(OCCCl)OC(OCCCl)C3(C)CC12 (stereo unspecified)
inactive: [1] 13.8% | [2] 7.65% | [3] -3.05% | [4] 7.25% | [5] 5.65% | [6] -6.2%

CC(=O)OCC(=O)[C@@]1(O)CC[C@H]2[C@@H]3CCC4=CC(=O)CC[C@]4(C)[C@H]3[C@@H](O)C[C@@]21C
inactive: [1] -20.6% | [2] -17.4% | [3] -3.2% | [4] -20.3% | [5] -23.1% | [6] -38.5%

NC(N)=NC(N)=Nc1ccc2ccccc2c1
inactive: [1] 58.4% | [2] 12.3% | [3] 17% | [4] 20.3% | [5] 8.6% | [6] 22.6%

c1ccc(C2=C(c3ccccc3)c3ccccc3C2)cc1
inactive: [1] 0.3% | [2] -7.3% | [3] 8.55% | [4] 0.35% | [5] -8.85% | [6] -9.35%

CCC(C#N)NC1CCN(Cc2ccccc2)CC1 (stereo unspecified)
inactive: [1] 1.3% | [2] -23.1% | [3] -2.05% | [4] 6.1% | [5] -7.75% | [6] 5.85%

CC(=O)Nc1ccc(C)cc1[N+](=O)[O-]
inactive: [1] -29.6% | [2] 1.15% | [3] -29.2% | [4] -29.9% | [5] -42.5% | [6] -43.2%

CC(C)(NC(=O)c1ccccc1)NC(=O)c1ccccc1
inactive: [1] 5.35% | [2] -10.1% | [3] -5.8% | [4] -38.2% | [5] 5.55% | [6] -6.35%

Clc1ccc(CCn2ccc3ccccc32)c(Cl)c1
inactive: [1] -12.6% | [2] -10% | [3] 0.05% | [4] 7.2% | [5] 16.9% | [6] 4.35%

Cc1ccccc1NC(=O)CN1CCCC(C)C1 (stereo unspecified)
inactive: [1] 10.7% | [2] -34.8% | [3] 0.9% | [4] 11.3% | [5] -16.2% | [6] 5.45%

CC(=O)c1c(-c2ccc(Cl)cc2)c(-c2ccc(Cl)cc2)nn(CCNC(C)C)c1=O
active: [1] 96.7% | [2] 98.4% | [3] 95.8% | [4] 88.9% | [5] 80.5% | [6] 95%

Cc1ccc(Cl)cc1NS(=O)(=O)c1ccccc1
inactive: [1] -4.35% | [2] -31.1% | [3] -2.8% | [4] -14.3% | [5] -22.8% | [6] 5.55%

Nc1nc(N)c2nc(/C=C/c3ccc4c(c3)OCO4)cnc2n1
inactive: [1] -2.25% | [2] -25.4% | [3] -4.5% | [4] 2.15% | [5] -9.1% | [6] -13.8%

COC(=O)c1cc(C)cc(N(c2ccccc2[N+](=O)[O-])S(=O)(=O)c2ccc(C)cc2)c1C
inactive: [1] 15.9% | [2] -9.35% | [3] -25.3% | [4] 1.2% | [5] -10.3% | [6] -9%

O=c1nc2sc3ccccc3c(=O)n2[nH]1
inactive: [1] -39.6% | [2] -42% | [3] -2.85% | [4] 6.85% | [5] -12.2% | [6] -28.8%

C/C=C/C=N/SC(c1ccccc1)(c1ccccc1)c1ccccc1
inactive: [1] 9.35% | [2] -7% | [3] -5.05% | [4] 4.45% | [5] -26.1% | [6] 13.6%

CC(c1ccccc1)/[N+]([O-])=C/c1ccccc1 (stereo unspecified)
inactive: [1] -31.7% | [2] -33.4% | [3] -46% | [4] -6.7% | [5] -57.2% | [6] -21.6%

CC(=O)n1c(=O)c2cc3c(=O)n(-c4cccc(C#N)c4)c(=O)c3cc2c1=O
inactive: [1] -25.4% | [2] -19.4% | [3] 9.65% | [4] 7.65% | [5] 4.8% | [6] -9.65%

Nc1cc2c(O)cc(S(=O)(=O)O)cc2cc1S(=O)(=O)O
inactive: [1] -5.9% | [2] 8.15% | [3] 2.35% | [4] 14.1% | [5] 34.2% | [6] -4.3%

C1CCC2(CC1)OCCO2
inactive: [1] -0.75% | [2] -37.9% | [3] -20.8% | [4] 1.3% | [5] -7.85% | [6] 0.6%

CCOP(C)(=O)C(Cc1c[nH]c2ccccc12)C(=O)O (stereo unspecified)
inactive: [1] -20.7% | [2] -19.7% | [3] 9.9% | [4] 13% | [5] -12.8% | [6] -2.5%

COc1ccc(C(=O)/C=C/c2ccccc2)c(O)c1OC
inactive: [1] -7.45% | [2] -1.85% | [3] 8.1% | [4] -0.95% | [5] 9.95% | [6] -7.1%

Cc1ccc(N2CCN(c3ccc([N+](=O)[O-])cc3)CC2)cc1Cl
inactive: [1] -6.15% | [2] 7.15% | [3] 2.85% | [4] -12.4% | [5] 0.15% | [6] -28.3%

C=C1C(=O)C23CC1C[C@H](OC(C)=O)C2C1(C)C(OC(C)=O)C[C@H](O)C(C)(C)[C@H]1C(O)[C@@H]3OC(C)=O (stereo partly specified)
inactive: [1] 9.8% | [2] -3.85% | [3] 3.25% | [4] -2.95% | [5] 24.1% | [6] 20.3%

O=C(NCCCc1ccccc1)Nc1ccccc1
inactive: [1] 16.4% | [2] -0.65% | [3] -8.05% | [4] -10.4% | [5] -1.35% | [6] 3.45%

CN1N=C(N)c2cn(C3OC(COP(=O)(O)O)C(O)C3O)c3ncnc1c23 (stereo unspecified)
inactive: [1] -16.2% | [2] 1.2% | [3] 4.7% | [4] -22.8% | [5] 11.3% | [6] -9.05%

C/C(=N\NC(N)=S)c1ccc(C)cc1C
inactive: [1] 45.4% | [2] -3.75% | [3] 57% | [4] 25.9% | [5] 7.55% | [6] 59.5%

Cc1cc(C(=O)N/N=C/c2cc(Cl)cc(Cl)c2O)c2cc(Br)ccc2n1
inactive: [1] 61.5% | [2] 25.4% | [3] 54% | [4] 15.9% | [5] -0.2% | [6] 45%

O=C(O)c1ccc([N+](=O)[O-])c(P(=O)(O)O)c1
inactive: [1] -5.95% | [2] -7% | [3] -12.2% | [4] -42.8% | [5] -29.6% | [6] -3.5%

CSc1ccc(NC(=O)SCc2ccccc2)cc1
inactive: [1] -3.5% | [2] 5.15% | [3] 1% | [4] -2.7% | [5] 15.9% | [6] 8.55%

Cc1cc(Cc2ccc(N)c(C)c2)ccc1N
inactive: [1] 3.4% | [2] 0.9% | [3] -12.8% | [4] -52.9% | [5] -19% | [6] -2.45%

CC(=O)Oc1c(C(OC(C)=O)OC(C)=O)ccc([N+](=O)[O-])c1OC(C)=O
inactive: [1] 34.1% | [2] 28.9% | [3] 36.5% | [4] 5.5% | [5] 9.3% | [6] 18.9%

COc1cnnc2ccccc12
inactive: [1] 12.8% | [2] 3.2% | [3] 4.6% | [4] -2.35% | [5] -0.9% | [6] 14.3%

CN(CC(=O)O)c1ncc2c(n1)-c1ccccc1OC2c1ccccc1 (stereo unspecified)
inactive: [1] 21.9% | [2] 19.6% | [3] 44.5% | [4] 47% | [5] 28.9% | [6] 67.8%
